Results on 94 compounds are retold here after PubChem BioAssay AID1851 (National Center for Advancing Translational Sciences (NCATS), 2009).

Hit rate of the full screen: of about 16,000 compounds, about 5,700 (36%) were called active. About 24% were inconclusive and are not listed. Calls come from the whole dose curve; as a rule, active = well fitted curve in the direction sought with a large enough effect; inconclusive = small, poorly fitted or top-dose-only effect, or effect the other way; inactive = no such curve, though single readings can be large or run the other way. Some of the results follow.

The term AC50 denotes the concentration at which the activity in the assay is half-maximal.
% is set by controls: 0 for no effect and ±100 for the full control effect.

The target in the assay is Cytochrome P450 1A2 (Homo sapiens) (UniProt P05177). Description: Cytochrome panel assay with activity outcomes. To be noted: recombinant CYP, pro-luciferin dealkylation, luminescence, p450-cyp1a2; series mostly up to 57.1 µM.
Cytochrome P450 1A2 (Homo sapiens), sequence (P05177 whole entry, looked up): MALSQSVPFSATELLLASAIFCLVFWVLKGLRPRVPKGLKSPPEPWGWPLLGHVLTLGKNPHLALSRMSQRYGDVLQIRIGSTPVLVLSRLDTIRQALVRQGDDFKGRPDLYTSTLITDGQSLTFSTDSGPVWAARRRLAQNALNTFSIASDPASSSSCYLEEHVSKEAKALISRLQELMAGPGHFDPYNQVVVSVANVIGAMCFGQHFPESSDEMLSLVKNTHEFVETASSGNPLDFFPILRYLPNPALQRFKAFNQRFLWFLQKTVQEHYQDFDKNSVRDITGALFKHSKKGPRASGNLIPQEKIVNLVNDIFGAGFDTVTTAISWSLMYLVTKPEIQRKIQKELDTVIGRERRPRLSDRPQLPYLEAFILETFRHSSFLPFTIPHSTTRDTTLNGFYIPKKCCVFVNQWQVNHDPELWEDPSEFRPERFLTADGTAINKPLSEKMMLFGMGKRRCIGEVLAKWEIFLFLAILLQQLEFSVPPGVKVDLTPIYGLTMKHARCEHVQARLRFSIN
With `Cc1noc(C)c1C(=O)N1CCC2(CC1)CN(c1ncccn1)C2`, the AC50 entry was “inactive”.

Regarding `CO[C@@H]1COC(=O)[C@H]2CCCN2C(=O)[C@@H](C)COC(=O)[C@H](COCc2ccccc2)NC(=O)C/C=C\[C@H]1C`, the activity, negative = inhibition was -3.84% [at 11.4 µM] (inactive).

Regarding `COc1ccccc1CNc1ncncc1-c1ccoc1`, the AC50 was 1.26 µM (active).

On to `CCNc1ncc2ncc(=O)n(C3CC3)c2n1`, for which the AC50 is 3.16 µM (active).

`O=[N+]([O-])c1ccc(C=Nc2ccc(Cl)cc2Cl)s1`: the AC50 was 2 µM (active).

`Cc1ccc(C)c(Nc2nc3nonc3nc2N2CCOCC2)c1`: the concentration at half-maximal activity (AC50) was 5.01 µM (active).

Take `Nc1ncnc2c1ncn2CCCCC(=O)O`: the activity, negative = inhibition was -3.15% [at 11.4 µM] (inactive).

Regarding `COc1ccc(Oc2nc3ccccc3nc2C(F)(F)F)cc1`, the AC50 is 1.12 µM (active).

With `Cn1c(=O)c2c(ncn2C[C@@H](O)CO)n(C)c1=O`, the AC50 entry was “inactive”.

In the case of `Nc1nc2c(ncn2[C@@H]2C=C[C@@H](CO)C2)c(=O)[nH]1`, the activity, negative = inhibition is -4.34% [at 11.4 µM] (inactive).

Turning to `CCn1c(C)[n+](CCCS(=O)(=O)[O-])c2cc(Cl)c(Cl)cc21`, the AC50 entry is “inactive”.

For `CN1CCN(CCCN)CC1`, the activity, negative = inhibition was -19.9% [at 11.4 µM] (inactive).

For `COc1ccc(-n2nnnc2SCC(=O)Nc2ccccc2)cc1`, the concentration at half-maximal activity (AC50) was 6.31 µM (active).

As to `O=C(Nc1ccc(OC(=O)c2cccnc2)cc1)c1cccnc1`, the AC50 result is “inactive”.

Take `Cc1cc(C)c2cc(CN(Cc3nnnn3Cc3ccc(F)cc3)C3CCCC3)c(=O)[nH]c2c1`: the AC50 was 14.1 µM (active).

Consider `COc1ccc(NC(=O)C(=O)NNC(=O)c2cccs2)c(OC)c1`, for which the AC50 entry was “inactive”.

For the compound `CCNc1ncc2nc(-c3cn(C)c4ccccc34)c(=O)n(C)c2n1`, the AC50 is 0.1 µM (active).

As to `CCN(CC)CCNC(=O)c1cc(S(C)(=O)=O)ccc1OC`, the AC50 result was “inactive”.

Take `Cc1cc2ccccn2c1C(=O)c1nc(N2CCOCC2)ncc1Cl`: the AC50 is 15.8 µM (active).

Turning to `COc1ccc(O[C@H]2C=C[C@@H](c3ccccc3)O[C@H]2CO/N=C(/C)CCC(=O)OC[C@@H]2O[C@H](C#Cc3ccccc3)C=C[C@@H]2Oc2ccc(C)cc2)cc1`, the activity, negative = inhibition is -5.99% [at 11.4 µM] (inactive).

`Cc1ccc(Cn2cccc(NC(=O)NCc3ccccc3)c2=O)cc1`: the AC50 result was “inactive”.

For `N#Cc1ccc(C(c2nnnn2Cc2ccccc2)N2CCCC2)cc1` (centres undefined), the AC50 result was “inactive”.

`Cc1cccc(-c2nsc(SCC(=O)Nc3nccs3)n2)c1`: the AC50 was 0.251 µM (active).

`CN(C)c1nccc(N(Cc2ccccc2)Cc2ccccc2)c1C#N`: the AC50 was 11.2 µM (active).

`O=C1[C@@H]2[C@H]3[C@H](O)[C@H](O)C/C(=N/OCc4ccccc4)[C@@H]3CC[C@H]2C(=O)N1c1ccc(F)cc1F`: the activity, negative = inhibition was 4.37% [at 11.4 µM] (inactive).

`CO/N=C\c1ccc(C(=O)N2[C@H](c3ccc(C)cc3)[C@@H](C)CC[C@H]2C(=O)OC)cc1`: the activity, negative = inhibition is -13.4% [at 11.4 µM] (inactive).

Regarding `O=C(c1cnccn1)N1CCC[C@@]2(CCN(c3ccncc3)C2)C1`, the AC50 result is “inactive”.

For `Cc1ccc(S(=O)(=O)NC(=O)OC23COCN2COC3)cc1`, the activity, negative = inhibition is 7.51% [at 11.4 µM] (inactive).

For the compound `Cc1ccc(/C=C/c2nnc(-c3cccs3)o2)cc1`, the AC50 was 8.91 µM (active).

`COc1ccc(CNc2ccnc(-c3cccc(NS(C)(=O)=O)c3)n2)c(OC)c1`: the AC50 was 15.8 µM (active).

As for `Cc1ccc(C)c(/C(O)=C2\C(=O)C(=O)N(Cc3cccnc3)C2c2cccnc2)c1` (centres undefined), the AC50 was 25.1 µM (active).

Take `COc1ccc2c(=O)cc(-c3ccncc3)oc2c1OC`: the AC50 was 1.58 µM (active).

For the compound `CN(C)C(=O)Oc1cccc([N+](C)(C)C)c1`, the AC50 entry was “inactive”.

With `CN(CC(=O)O)Cc1oc(CO)cc(=O)c1O`, the activity, negative = inhibition was -18.3% [at 11.4 µM] (inactive).

In the case of `Cc1nn(Cc2ccc(Cl)cc2)c(C)c1NC(=O)Cn1nc([N+](=O)[O-])c(Cl)c1C`, the AC50 result was “inactive”.

With `COc1ccccc1/C=C/C=N/N1CCN(Cc2cccc3ccccc23)CC1`, the AC50 was 7.08 µM (active).

`CC(C)(C)c1nnc(NC(=O)c2cc(-c3ccccc3)nc3ccccc23)s1`: the AC50 result was “inactive”.

Consider `CCC[C@H]1C(=O)N2C(N(C)C)=Nc3ccc(C)cc3N2C1=O`, for which the AC50 was 1.58 µM (active).

For the compound `Cc1cccc(CNc2cc(-c3c(C)noc3C)ncn2)c1`, the AC50 is 1 µM (active).

In the case of `COc1cccc(-c2nc(N(C)Cc3ccco3)c3ccccc3n2)c1`, the AC50 is 0.316 µM (active).

`O=C1Nc2cc(C(=O)N3CCOCC3)ccc2SC1N1CCOCC1` (centres undefined): the AC50 result was “inactive”.

Regarding `CN(Cc1ccco1)c1ccnc(-c2cccc(NS(C)(=O)=O)c2)n1`, the AC50 is 1.26 µM (active).

For the compound `Nc1nc(-c2cc(-c3cccc4ccccc34)nc(N)n2)cc(-c2cccc3ccccc23)n1`, the activity, negative = inhibition was -4.4% [at 2.29 µM] (inactive).

Turning to `Cc1cnc(CNc2ncncc2-c2ccccc2Cl)cn1`, the half-maximal activity concentration (AC50) is 15.8 µM (active).

As to `c1cncc(-c2nc(NCc3cccs3)c3ccccc3n2)c1`, the AC50 was 0.316 µM (active).

On to `COc1cc(-c2ccc(=O)[nH]n2)ccc1OC(F)F`, for which the AC50 is 5.01 µM (active).

As to `CCN1CCCC1CNC(=O)C1c2cc(OC)c(OC)cc2C(=O)N(C)C1c1cccnc1` (centres undefined), the AC50 entry is “inactive”.

On to `C=C[C@]1(C)C[C@H](OC(=O)CO)[C@]2(C)C3C(=O)CC[C@]3(CC[C@H]2C)[C@H](C)[C@H]1O` (some centres undefined), for which the activity, negative = inhibition was -21% [at 2.29 µM] (inactive).

On to `CCOC(=O)c1c2ccc(OCC(=O)N/N=C/c3ccc(Cl)cc3)cc2n2ccccc12`, for which the AC50 was 3.16 µM (active).

For `CN(Cc1ccco1)c1ncnc2ccc(-c3ccc4c(c3)OCO4)cc12`, the AC50 was 0.501 µM (active).

For `COCC(=O)N1CCC2(CC1)CN(C(=O)Nc1ccc(OC)cc1)C2`, the AC50 entry was “inactive”.

Regarding `Cc1ccc(CNC(=O)C2(NC(=O)Nc3ccc(C)cc3)CCCCC2)cc1`, the AC50 result is “inactive”.

Regarding `CCOC(=O)C(=CNCC(=O)O)C(=O)OCC`, the AC50 entry is “inactive”.

Take `COc1ccc(Cn2nnnc2C(c2ccccc2Cl)N2CCC(C(N)=O)CC2)cc1` (centres undefined): the AC50 result was “inactive”.

For `CN(C)Cc1cc(Cl)c(O)c(CN(C)C)c1`, the activity, negative = inhibition is -10.7% [at 11.4 µM] (inactive).

On to `COc1cc(OC)c2c(c1)C(=O)c1cc(OC)cc(OC)c1C2=O`, for which the AC50 was 2 µM (active).

`Cc1ccc(NC(=O)N/C=C/c2ccc(Cl)cc2)cc1`: the AC50 result is “inactive”.

On to `CC(C)(CO[C@H]1C[C@H]2CC[C@@]1(C)C2(C)C)[N+](=O)[O-]`, for which the activity, negative = inhibition was -17.1% [at 11.4 µM] (inactive).

For the compound `CC(C)(C)C(=O)OCc1cn(-c2ccc(Cl)cc2)nn1`, the AC50 is 0.708 µM (active).

For the compound `CC(C)c1cccc2c([Si](C)(C)C)c3c(nc12)-c1cccc(=O)n1C3`, the AC50 was 15.8 µM (active).

Regarding `COc1ccc(/C=C(/NC(C)=O)C(=O)O)cc1`, the AC50 result is “inactive”.

With `COCc1c(C(=O)OCC(=O)N2c3ccccc3NC(=O)C2(C)C)oc2ccccc12`, the AC50 was 0.562 µM (active).

On to `Cc1ccc(NC(=O)c2cc([N+](=O)[O-])ccc2NCc2cccnc2)cc1Cl`, for which the concentration at half-maximal activity (AC50) was 0.126 µM (active).

For the compound `Cc1cc(NC(=S)NC(=O)CC(C)C)ccc1Br`, the half-maximal activity concentration (AC50) is 5.62 µM (active).

`N#CCSc1nc(N)c(C#N)c(C2CCCCC2)c1C#N`: the AC50 is 10 µM (active).

`COCCNc1ccnc(-c2cccc(NS(C)(=O)=O)c2)n1`: the AC50 was 2 µM (active).

Consider `Cc1nn(C(=O)c2ccco2)c(C)c1Sc1ccc(Br)cc1`, for which the AC50 was 14.1 µM (active).

Consider `COC(=O)c1c(C)[nH]c(C)c1C(=O)c1ccccc1Cc1ccccc1`, for which the AC50 is 0.251 µM (active).

Take `CC(C)(C)NC[C@H](O)COc1cccc2c1CCCC2=O`: the AC50 result was “inactive”.

Turning to `CCCCC1(C)Nc2ccccc2-c2nc3ccccc3n21` (centres undefined), the AC50 is 14.1 µM (active).

For `C/C(=N\Nc1nnc(-c2ccccc2)c(-c2ccccc2)n1)c1cccc([N+](=O)[O-])c1`, the AC50 was 3.55 µM (active).

On to `COc1ccc(-c2nc(-c3cccc(C)c3)nc(N3CCN(C)CC3)c2C#N)cc1`, for which the AC50 entry was “inactive”.

`O=C(N/N=C/c1c[nH]c2ccccc12)c1ccn(Cc2ccc(Cl)cc2Cl)n1`: the AC50 is 0.708 µM (active).

`COc1ccc(Cl)cc1C(=O)NCCc1ccc(S(=O)(=O)NC(=O)NC2CCCCC2)cc1`: the AC50 result is “inactive”.

In the case of `COc1c(/C=N/Nc2ccc([N+](=O)[O-])cc2[N+](=O)[O-])c(C)nn1-c1ccccc1`, the AC50 entry is “inactive”.

On to `NCCc1nc(-c2nc(C(=O)O)cs2)cs1`, for which the activity, negative = inhibition was -15.8% [at 11.4 µM] (inactive).

For `Cc1ccc(SCc2[nH]nc3c2C(C(C)C)C(C#N)=C(N)O3)cc1` (centres undefined), the AC50 is 12.6 µM (active).

With `CSc1nc(C2CC2)cc(-c2cccs2)c1C#N`, the AC50 is 0.316 µM (active).

Turning to `Cc1cccc(CNc2ncncc2-c2ccccc2Cl)c1`, the AC50 was 3.16 µM (active).

Turning to `CC(=O)c1c(O)cc(=O)n(-c2ccccc2)c1-c1cccc2ccccc12`, the AC50 result is “inactive”.

For the compound `N#CN(CC(N)=O)c1nc(N2CCCCC2)nc(N2CCCCC2)n1`, the AC50 was 2 µM (active).

With `COc1cccc([C@@H]2Oc3ccc(OC)cc3/C(=N/OC[C@@H](O)COCc3ccco3)[C@@H]2O)c1`, the activity, negative = inhibition is -3.42% [at 11.4 µM] (inactive).

For the compound `CCOCCCN1C(=O)CN(C2CCCCC2)C(=O)C1c1ccc(OCC)c(OC)c1` (centres undefined), the AC50 result was “inactive”.

Consider `COc1cc(C(=O)NCCC(C)C)c([N+](=O)[O-])cc1OC`, for which the AC50 entry is “inactive”.

Turning to `Cc1ccc(C(=O)/C=C2\NCC(C)NC2=O)cc1` (centres undefined), the AC50 was 15.8 µM (active).

Take `COCCN(C(=O)c1ccco1)c1nnc(-c2ccc(OC)cc2)s1`: the AC50 was 15.8 µM (active).

Take `Cn1c(=O)c(-c2cccs2)nc2cncnc21`: the half-maximal activity concentration (AC50) is 1.26 µM (active).

With `COC(=O)[C@@]1(Cc2ccc(F)cc2)[C@H]2c3cc(C(=O)N4CCCC4)n(Cc4ccc(C)c(F)c4F)c3C[C@H]2CN1C(=O)c1ccccc1`, the AC50 result is “inactive”.

With `OC(CNCc1ccc(F)cc1)(c1ccc(F)cc1)c1ccc(F)cc1`, the AC50 result was “inactive”.

Consider `Cc1cc(C(C)(C)C)c(O)c(C)c1CC1=NCCN1`, for which the AC50 result was “inactive”.

With `O=c1c(-c2ccccc2)nc2cncnc2n1-c1ccccc1`, the concentration at half-maximal activity (AC50) is 5.01 µM (active).

As to `CC(Sc1nc(NCc2ccccc2)nc(N(C)C)n1)C(=O)Nc1ccccc1` (centres undefined), the AC50 result was “inactive”.

As for `CS(=O)(=O)N1N=C(c2ccc(Br)cc2)CC1c1ccc2c(c1)OCO2` (centres undefined), the AC50 was 3.55 µM (active).

With `CCn1c(SCC(=O)NC2CCCCC2)nc2c(c1=O)SC(C)C2` (centres undefined), the AC50 was 14.1 µM (active).
